The source made the active and inactive calls.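 The calls were made as follows: active = blocks over 70% of labeled estradiol binding at 10 µM, or over a set limit at 100 nM; inactive = the rest.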
Target: Estrogen receptor beta (Homo sapiens) (UniProt Q92731)
Assay: ERbeta ligand binders by competition, primary screen, cell-based, Cos7 ERbeta-GFP, flow cytometry (AID 1210);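 also: 0% = DMSO vehicle wells and 100% = complete loss of labeled estradiol signal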
Settings: fluorescent estrogen binding, stronger effect = higher value
[1] = ligand binding inhibition, at 0.1 µM

Estrogen receptor beta (Homo sapiens), sequence (Q92731 whole entry, looked up): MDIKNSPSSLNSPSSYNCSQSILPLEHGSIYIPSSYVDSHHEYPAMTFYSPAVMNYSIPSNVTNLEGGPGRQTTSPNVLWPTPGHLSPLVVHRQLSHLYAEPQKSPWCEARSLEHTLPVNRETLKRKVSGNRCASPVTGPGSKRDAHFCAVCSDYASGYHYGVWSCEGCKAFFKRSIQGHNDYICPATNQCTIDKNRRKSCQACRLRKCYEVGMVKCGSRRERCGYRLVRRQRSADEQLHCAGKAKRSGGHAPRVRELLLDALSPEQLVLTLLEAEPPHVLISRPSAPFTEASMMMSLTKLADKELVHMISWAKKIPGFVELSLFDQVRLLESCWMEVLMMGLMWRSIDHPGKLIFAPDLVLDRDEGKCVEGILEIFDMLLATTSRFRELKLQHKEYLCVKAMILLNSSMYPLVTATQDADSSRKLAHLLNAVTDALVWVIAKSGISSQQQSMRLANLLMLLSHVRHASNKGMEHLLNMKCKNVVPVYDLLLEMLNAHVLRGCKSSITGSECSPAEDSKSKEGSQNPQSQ

Cn1c(SCC(=O)Nc2sccc2C#N)nnc1-c1ccccc1
inhibition (at 10 µM): 12% (inactive)
inhibition [1]: 13%

CC1CCc2c(sc(NC(=O)c3ccc(Cn4cc([N+](=O)[O-])cn4)o3)c2C#N)C1 (stereo unspecified)
inhibition (at 10 µM): 19% (inactive)
inhibition [1]: 58%

Oc1ccc(C2=Nn3c(nnc3-c3ccco3)SC2)cc1O
inhibition (at 10 µM): 32% (inactive)
inhibition [1]: 1%

CC(C)C1Nc2ccc(S(N)(=O)=O)cc2C2C=CCC21 (stereo unspecified)
inhibition (at 10 µM): 57% (inactive)
inhibition [1]: 20%

CC1(C)Cc2c(sc3c4nnnn4c4nnnn4c23)CO1
inhibition (at 10 µM): 23% (inactive)
inhibition [1]: 40%

CCOC(=O)c1c(/N=C/c2ccc(O)cc2O)sc2c1CCC2
inhibition (at 10 µM): 33% (inactive)
inhibition [1]: 22%

CCC1(C)NC(=O)N(CC(=O)Nc2sc3c(c2C(N)=O)CCC3)C1=O (stereo unspecified)
inhibition (at 10 µM): 58% (inactive)
inhibition [1]: 39%

COc1cccc(C2Nc3c(F)cc(Br)cc3C3C=CCC32)c1OC (stereo unspecified)
inhibition (at 10 µM): 40% (active)
inhibition [1]: 74%

O=C(CSc1nnc(SCC(=O)c2ccco2)s1)c1ccco1
inhibition (at 10 µM): 56% (inactive)
inhibition [1]: 33%

N=C1C(c2nc3ccccc3[nH]2)=C(O)CN1c1ccc(CC(=O)O)cc1
inhibition (at 10 µM): 26% (inactive)
inhibition [1]: 21%

COc1ccc(N2Cc3cccc(C(=O)O)c3C2=O)cc1
inhibition (at 10 µM): 42% (inactive)
inhibition [1]: 32%

CN=c1scc(C)n1/N=C/c1ccc(O)cc1O
inhibition (at 10 µM): 58% (inactive)
inhibition [1]: 6%

COc1cc2c3c(c1)/C(=C1/SC(NC(C)=O)=NC1=O)C(=O)N3C(C)(C)C=C2C
inhibition (at 10 µM): 37% (inactive)
inhibition [1]: 4%

COc1cccc(NC(=O)CSc2nc3ccccc3c3nc4ccccc4n23)c1
inhibition (at 10 µM): 31% (inactive)
inhibition [1]: 18%

CC(C)(C)OC(=O)N1CCN(c2ccc(NC(=O)Cn3nnc(-c4ccccc4)n3)cc2)CC1
inhibition (at 10 µM): 64% (inactive)
inhibition [1]: 6%

Cc1cc(C)c2c(c1)NC(c1cc3c(cc1Br)OCO3)C1CC=CC21 (stereo unspecified)
inhibition (at 10 µM): 42% (inactive)
inhibition [1]: 46%

CC1(C)OC(C)(C)/C(=C/Nc2ccc(O)cc2)C1=O
inhibition (at 10 µM): 58% (inactive)
inhibition [1]: 58%

O=C(O)c1ccc(NS(=O)(=O)c2ccc3c(c2)C2C=CCC2C(c2ccccc2F)N3)cc1 (stereo unspecified)
inhibition (at 10 µM): 7% (inactive)
inhibition [1]: 9%

Cc1ccc2[nH]c(=O)c(C3C(C#N)=C(N)Oc4c3ccc3cccnc43)cc2c1 (stereo unspecified)
inhibition (at 10 µM): 44% (inactive)
inhibition [1]: 24%

O=C(O)c1cc(-c2ccco2)nc2ccc(Br)cc12
inhibition (at 10 µM): 63% (inactive)
inhibition [1]: 9%

Cc1nnc(SCC(=O)NC(=O)NCc2ccco2)n1Cc1ccccc1
inhibition (at 10 µM): 71% (active)
inhibition [1]: 53%

Clc1ccc(Sc2cc(N3CCOCC3)nc(-c3ccccc3)n2)cc1
inhibition (at 10 µM): 36% (inactive)
inhibition [1]: 18%

CCn1c(SCC(=O)Nc2cccc(F)c2)nnc1-c1cc2cc(Br)ccc2o1
inhibition (at 10 µM): 39% (inactive)
inhibition [1]: 12%

CCN(c1ccccc1)S(=O)(=O)c1ccc2[nH]cc(C(=O)NCCOC)c(=O)c2c1
inhibition (at 10 µM): 35% (inactive)
inhibition [1]: 30%

COc1cc2c(cc1O)CC[n+]1cc3c(OC)c(OC)ccc3cc1-2
inhibition (at 10 µM): 25% (inactive)
inhibition [1]: 23%

C/C(N)=C(/C#N)C(=O)CSc1nnc(Nc2cccc(C)c2C)s1
inhibition (at 10 µM): 39% (inactive)
inhibition [1]: 7%

O=C1C=CC(O)(c2cc(=O)c3c(O)cc(O)cc3o2)C=C1
inhibition (at 10 µM): 29% (inactive)
inhibition [1]: 8%

O=C(Nc1cccc(-c2cn3cccnc3n2)c1)c1ccc2c(c1)OCO2
inhibition (at 10 µM): 26% (inactive)
inhibition [1]: 48%

O=C1C2C3C=CC(C3)C2C(=O)N1c1cccc2cccnc12 (stereo unspecified)
inhibition (at 10 µM): 55% (inactive)
inhibition [1]: 51%

Oc1ccc(-c2[nH]nc(-c3ccccc3)c2-c2nc3ccccc3[nH]2)cc1
inhibition (at 10 µM): 33% (inactive)
inhibition [1]: 21%

Cc1ccc(Oc2cc(N3CCOCC3)nc(-c3ccccc3)n2)cc1
inhibition (at 10 µM): 35% (inactive)
inhibition [1]: 15%

O=C(CNc1ccccc1)N/N=C/c1cn(-c2ccccc2)nc1-c1ccccc1
inhibition (at 10 µM): 53% (inactive)
inhibition [1]: 48%

Cc1ccsc1/C=C(\C(=O)c1ccc(OC(C)C)cc1)c1nc2ccccc2o1
inhibition (at 10 µM): 34% (inactive)
inhibition [1]: 60%

COc1ccc2c(c1)c(=O)oc1cc(OCC(=O)N3CCC(C)CC3)ccc12
inhibition (at 10 µM): 52% (inactive)
inhibition [1]: 35%

Cc1cccc(N2CCN(C(=O)c3cc4c(=O)n(C)c5ccccc5c4n3C)CC2)c1C
inhibition (at 10 µM): 46% (inactive)
inhibition [1]: 27%

COC(=O)c1c(-c2ccncc2)csc1NC(=O)c1ccoc1C
inhibition (at 10 µM): 52% (inactive)
inhibition [1]: 1%

NNc1nc2sc3c(c2c(=O)[nH]1)CCc1ccccc1-3
inhibition (at 10 µM): 23% (inactive)
inhibition [1]: 37%

C=C1C2C[C@H](O)C(C)(C)[C@@]2(O)[C@H](O)C[C@]23C[C@@](C)(O)[C@H](CC[C@H]12)[C@H]3O (stereo partly specified)
inhibition (at 10 µM): 70% (inactive)
inhibition [1]: 1%

O=C(Nc1nccs1)c1nc(-c2ccccc2)n(-c2ccccc2)n1
inhibition (at 10 µM): 38% (inactive)
inhibition [1]: 22%

CSc1nc2c(c(=O)[nH]1)C(c1cccs1)C1=C(CCCC1=O)N2 (stereo unspecified)
inhibition (at 10 µM): 71% (active)
inhibition [1]: 33%

CCOC(=O)Cn1cnc2sc3c(c2c1=O)CCC3
inhibition (at 10 µM): 37% (inactive)
inhibition [1]: 28%

COc1ccc(C2Nc3ccccc3C(=O)N2c2ccccc2)cc1Cn1cc([N+](=O)[O-])cn1 (stereo unspecified)
inhibition (at 10 µM): 26% (inactive)
inhibition [1]: 45%

CCCCN(CCCC)S(=O)(=O)c1ccc(NC(=O)Cc2cccs2)cc1
inhibition (at 10 µM): 50% (inactive)
inhibition [1]: 19%

Cc1ccc(S(=O)(=O)Cc2ccc(C(=O)O)o2)cc1
inhibition (at 10 µM): 54% (inactive)
inhibition [1]: 27%

COc1ccc(-c2nc3ccc([N+](=O)[O-])cc3o2)cc1
inhibition (at 10 µM): 36% (inactive)
inhibition [1]: 12%

CCn1c(SCC(=O)c2ccc(O)c(O)c2)nnc1-c1ccccc1OC
inhibition (at 10 µM): 58% (inactive)
inhibition [1]: 3%

COc1cc(C(=O)Nc2nnc(-c3sccc3C)s2)cc(OC)c1OC
inhibition (at 10 µM): 52% (inactive)
inhibition [1]: 34%

CCn1c(SCC(=O)N2CCOCC2)nc2oc3c(Cl)cc(Cl)cc3c(=O)c2c1=O
inhibition (at 10 µM): 56% (inactive)
inhibition [1]: 1%

CCCN(CCC)S(=O)(=O)c1ccc(NC(=O)Cc2cccs2)cc1
inhibition (at 10 µM): 46% (inactive)
inhibition [1]: 20%

CN1C(=O)CSc2ccc(NC(=O)N3CCC(N4CCCCC4)CC3)cc21
inhibition (at 10 µM): 30% (inactive)
inhibition [1]: 19%

COc1ccc(C2CC(c3ccccc3)=NN2C(=O)CSc2nccc(=O)[nH]2)cc1 (stereo unspecified)
inhibition (at 10 µM): 33% (inactive)
inhibition [1]: 37%

COCCOC(=O)c1[nH]c2c(c1C)C(=O)CC(c1ccco1)C2 (stereo unspecified)
inhibition (at 10 µM): 35% (inactive)
inhibition [1]: 26%

Cc1ccccc1OCC1Cc2c(nc(N)c(C#N)c2N)O1 (stereo unspecified)
inhibition (at 10 µM): 25% (inactive)
inhibition [1]: 11%

Cc1ccccc1-n1nc(-c2ccc(N)cc2)cc1N
inhibition (at 10 µM): 25% (inactive)
inhibition [1]: 21%

Cc1ccc(/C=c2\sc3nc(-c4ccco4)nn3c2=O)o1
inhibition (at 10 µM): 61% (inactive)
inhibition [1]: 27%

O=C(Nc1ccccc1[N+](=O)[O-])C1=C(O)CCn2c1nc1ccccc12
inhibition (at 10 µM): 37% (inactive)
inhibition [1]: 46%

O=S(=O)(NCC(O)COCc1ccco1)c1cccs1 (stereo unspecified)
inhibition (at 10 µM): 12% (inactive)
inhibition [1]: 20%

O=C(OCC(=O)N1CCN(C(=O)c2ccco2)CC1)c1cc(-c2ccco2)nc2ccccc12
inhibition (at 10 µM): 25% (inactive)
inhibition [1]: 33%

CSc1ccccc1NC(=O)c1noc2c1CCC2
inhibition (at 10 µM): 26% (inactive)
inhibition [1]: 12%

O=S(=O)(c1cccc(-c2cn3cccnc3n2)c1)N1CCCCCC1
inhibition (at 10 µM): 14% (inactive)
inhibition [1]: 17%

COc1ccc(OC)c(C(=O)CSc2nnc(-c3ccc(OC)c(OC)c3)o2)c1
inhibition (at 10 µM): 49% (inactive)
inhibition [1]: 12%

COc1ccccc1/C=c1\sc2nc(-c3ccco3)nn2c1=O
inhibition (at 10 µM): 60% (inactive)
inhibition [1]: 21%

Cc1ccc(OCc2ccoc2C(=O)O)cc1C
inhibition (at 10 µM): 0% (inactive)
inhibition [1]: 8%

Reference: PubChem BioAssay AID1210 (NMMLSC, 2008)
